Source: PubChem BioAssay (Tox21)
Results filed as inconclusive are left out. Activity calls are given as the source filed them. Unless noted, calls follow the shape of the dose curve; as a rule, active = well fitted curve in the direction sought with a large enough effect in the repeat runs; inconclusive = weak or mixed curves; inactive = no such curve, though single readings can be large; an effect the other way counts as inactive or inconclusive.

How the values were obtained:
[1] = qHTS assay to identify small molecule agonists of H2AX (AID 1224845; active = well fitted activation curve with a large enough effect in the signal ratio in the repeat runs, not every such curve was filed as active; the % refers to the signal ratio); details: CHO-K1 phospho-H2AX Ser139 HTRF, 3 h; series mostly up to 154 µM
Method in brief: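 Phospho-H2AX Ser139 measured by HTRF (ex 320 nm; em 665 and 620 nm) after 24 hr antibody incubation. Compounds, 15 concentrations, 0.76% DMSO, were applied to CHO-K1 cells for 3hr at 37C before lysis.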

[2] = qHTS assay to identify small molecule agonists of the hypoxia (HIF-1) signaling pathway (AID 1224846; active = well fitted activation curve with a large enough effect in the signal ratio in the repeat runs, not every such curve was filed as active; the % refers to the signal ratio); details: HRE-bla ME-180 cells, beta-lactamase ratio, 17 h; series mostly up to 76.8 µM
Method in brief: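 Steps: seed ME-180 HRE-bla cells (2,000/well, 0.5% dialyzed FBS); incubate 5 hrs at 37C; pin-transfer compounds or DMSO; incubate 17 hrs; add LiveBLAzer B/G substrate CCF4-AM; measure reporter activation by FRET.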

[3] = qHTS assay to identify small molecule agonists of H2AX - cell viability counter screen (AID 1224847; calls by dose curve; also: top concentration of the series differs between compounds; nearly all actives have a fitted effect of over 30% in size); details: CHO-K1 viability, CellTiter-Glo luminescence, 3 h; series mostly up to 154 µM
Method in brief: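 Viability of CHO-K1 (wild type) cells after 3 hr compound exposure was measured by CellTiter-Glo luminescence.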

[4] = qHTS RealTime-Glo MT Cell Viability Assay in HepG2 cells - 24 hour (AID 1224867); details: RealTime-Glo luminescence; series mostly up to 76.8 µM; also: nearly all actives have a fitted effect of over 50% in size
Method in brief: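 Luminescence read-out: viable HepG2 cells reduce a prosubstrate to a NanoLuc substrate, giving a signal proportional to live cell number. Reads taken at 0, 8, 16, 24, 32 and 40 h of compound exposure at 37 C.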

[5] = qHTS RealTime-Glo MT Cell Viability Assay in HEK293 cells - 32 hour (AID 1224868); details: RealTime-Glo luminescence; series mostly up to 76.8 µM; also: top concentration of the series differs between compounds; nearly all actives have a fitted effect of over 50% in size
Method in brief: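 Nonlytic real-time viability readout: viable cells convert prosubstrate to NanoLuc substrate, giving luminescence proportional to live cell number. HEK293, 600 cells/well, compound added after 5 h, continuous culture at 37 C.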

[6] = A CellTox Green Cytotoxicity Assay to monitor cytotoxicity in HEK293 cells - 0 hour (AID 1224869); details: CellTox Green fluorescence; series mostly up to 76.8 µM; also: nearly all actives have a fitted effect of over 50% in size
Method in brief: (§1)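 Cytotoxicity was tracked continuously in HEK293 cells by a DNA-binding dye excluded from viable cells. Compounds were transferred in DMSO 5 h after seeding; fluorescence was recorded at intervals up to 40 h.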

[7] = qHTS RealTime-Glo MT Cell Viability Assay in HepG2 cells - 40 hour (AID 1224870); details: RealTime-Glo luminescence; series mostly up to 76.8 µM; also: nearly all actives have a fitted effect of over 50% in size
Method in brief: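 Real-time viability: cells seeded at 600 per well together with NanoLuc and cell-permeant prosubstrate, compounds added after 5 h incubation. Luminescence tracked at 0, 8, 16, 24, 32 and 40 h of exposure.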

[8] = A CellTox Green Cytotoxicity Assay to monitor cytotoxicity in HEK293 cells - 40 hour (AID 1224871); details: CellTox Green fluorescence; series mostly up to 76.8 µM; also: nearly all actives have a fitted effect of over 45% in size
Method in brief: as §1

Measured: Potency

Cc1nc(N)nc(N)n1
inactive: [1] | [2] | [3] | [4] | [5] | [6] | [7]

C=CC1CC=CCC1 (stereo not drawn)
inactive: [1] | [2] | [3] | [4] | [5] | [6] | [7]

O=C1OC(=O)C2C1C1(Cl)C(Cl)=C(Cl)C2(Cl)C1(Cl)Cl (stereo not drawn)
inactive: [1] | [2] | [3] | [4] | [5] | [6] | [7]

CCOP(=O)(N=C1SCCS1)OCC
inactive: [1] | [2] | [3] | [4] | [5] | [6] | [7]

ClC(Cl)C(Cl)Cl
inactive: [1] | [2] | [3] | [4] | [5] | [6] | [7] | [8]

COP(N)(=S)Oc1ccccc1C(=O)OC(C)C (stereo not drawn)
inactive: [1] | [2] | [3] | [4] | [5] | [6] | [7] | [8]

CC(C)CC#N
inactive: [1] | [2] | [3] | [4] | [5] | [6] | [7] | [8]

O=C(CCCN1CCC(n2c(=O)[nH]c3ccccc32)CC1)c1ccc(F)cc1
inactive: [1] | [2] | [3] | [4] | [6] | [7] | [8]

CCC1(c2ccccc2)C(=O)NC(=O)NC1=O
inactive: [1] | [2] | [3] | [4] | [5] | [7] | [8]

Oc1c(Cl)cccc1Cl
inactive: [1] | [2] | [3] | [4] | [5] | [6] | [7] | [8]

CC(CC(C#N)(c1ccccc1)c1ccccc1)N(C)C (stereo not drawn)
inactive: [1] | [2] | [3] | [4] | [7]

CC1(C)CON(Cc2ccccc2Cl)C1=O
inactive: [1] | [2] | [3] | [4] | [5] | [6] | [7] | [8]

COP(=S)(OC)Oc1ccc(S(N)(=O)=O)cc1
inactive: [1] | [2] | [3] | [5] | [6] | [7]

Cc1ncsc1CCCl
inactive: [1] | [2] | [3] | [5] | [6] | [7] | [8]

CCOP(=O)(OCC)OP(=O)(OCC)OCC
inactive: [1] | [2] | [3] | [4] | [5] | [6] | [7] | [8]
